According to PubChem BioAssay AID651791 (National Center for Advancing Translational Sciences (NCATS), 2012):
Records with an inconclusive call do not appear. Calls come from the whole dose curve; as a rule, active = well fitted inhibition curve with a large enough effect; inconclusive = small, poorly fitted or top-dose-only effect; inactive = no such curve, though single readings can be large or run the other way.

Assay: InCell qHTS Assay for Inhibitors of the mTORC1 Signaling Pathway in MEF (Tsc2-/-, p53-/-) Cells: Hit Validation;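 note: phospho-S6 Ser235/236 signal normalized to propidium iodide cell count per well; nearly all actives have a fitted effect of over 75% in size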
Settings: phospho-rpS6 immunofluorescence, 24 h; activity change, negative = inhibition: at 38.3 µM (top of the series)

Activity change, negative = inhibition, -9.58%:
CC(=O)Nc1cccc(NC(=O)C(=O)NCCc2sc(-c3ccccc3)nc2C)c1

Activity change, negative = inhibition, -3.93%:
COc1cc(C(=O)CC2(O)C(=O)N(Cc3ccccc3Cl)c3ccccc32)cc(OC)c1OC (stereo not given)

Activity change, negative = inhibition, -16.4%:
COc1cc(Nc2nc(SCC(=O)c3ccc(Cl)c(Cl)c3)nc3ccccc23)cc(OC)c1

Activity change, negative = inhibition, -100%:
CCC(C(=O)N1CCN(c2cccc(C)c2C)CC1)n1nc(C)c2sc3ccccc3c2c1=O (stereo not given)
Cc1ccc(O)c(C(CC(=O)NCC2(c3ccccc3)CCCC2)c2ccccc2)c1 (stereo not given)
CCOc1ccc(Nc2nc(-c3cccc(Cl)c3)c3c(n2)-c2ccccc2OC3)cc1
Cc1cccc(Cn2cc(C(=O)Nc3ccc(F)c(C(F)(F)F)c3)ccc2=O)c1
CN(Cc1ccccc1)C(=O)CSc1c2c(nc3ccc(Cl)cc13)CCCC2
CCNc1nc2c(c(=O)[nH]c(=O)n2C)n1CC(O)COc1ccc(Cl)cc1Cl (stereo not given)
COc1ccccc1N=c1scc(-c2ccc(S(=O)(=O)N3CCCC3)cc2)n1C
COc1ccc(C(C(=O)Nc2ccc(C(C)C)cc2)N(C)C(=O)Cc2cccs2)cc1 (stereo not given)
COc1ccc(-c2n[nH]c3c2C(c2ccc(O)cc2)N(c2ccc(Br)cc2)C3=O)cc1 (stereo not given)
Cc1cccc(-n2cnc3cc(C(=O)NC4CCCCCC4)ccc32)c1
CCOc1ccccc1NC(=O)c1cn(C2CCCC2)c(=O)c2c1c1ccccc1n2C
Cc1ccccc1NC(=O)c1c(NC(=O)C(F)(F)F)sc2c1CCCCC2
CCOC(=O)c1cnc2c(ccc3ccccc32)c1Nc1ccc(OC)cc1OC
CC(C)CCNC(=O)Nc1ccc2c(c1)N(C)C(=O)c1ccccc1S2
COc1ccc(OCC(=O)NCc2ccc3c(c2)CCN3C(=O)c2cccc(C)c2)cc1
Cc1ccc(-c2nnn(CC(=O)N(CC(=O)NCCC(C)C)c3ccc(F)cc3)n2)cc1
COc1ccc(CCCc2nnc(SCC(=O)Nc3ccc(OC)cc3)o2)cc1
